Measurements reported in PMC7862700, “An all-to-all approach to the identification of sequence-specific readers for epigenetic DNA modifications on cytosine”.

Experiments:
Experiment in all cases: DAPPL (digital affinity profiling via proximity ligation, sequencing); 10 mM Tris-HCl pH 7.5, 50 mM NaCl, 1 mM DTT, 4% glycerol, room temperature, 30 min; GST-TFs on glutathione beads, 16-mer random dsDNA library, 0.1% formaldehyde crosslink after washing; high values mean tight binding
[1] = target: T1, FLI1 (Homo sapiens, UniProt Q01543 1-452); settings: protein: recombinant; tags: N-terminal GST; dsDNA, one strand shown
T1 sequence: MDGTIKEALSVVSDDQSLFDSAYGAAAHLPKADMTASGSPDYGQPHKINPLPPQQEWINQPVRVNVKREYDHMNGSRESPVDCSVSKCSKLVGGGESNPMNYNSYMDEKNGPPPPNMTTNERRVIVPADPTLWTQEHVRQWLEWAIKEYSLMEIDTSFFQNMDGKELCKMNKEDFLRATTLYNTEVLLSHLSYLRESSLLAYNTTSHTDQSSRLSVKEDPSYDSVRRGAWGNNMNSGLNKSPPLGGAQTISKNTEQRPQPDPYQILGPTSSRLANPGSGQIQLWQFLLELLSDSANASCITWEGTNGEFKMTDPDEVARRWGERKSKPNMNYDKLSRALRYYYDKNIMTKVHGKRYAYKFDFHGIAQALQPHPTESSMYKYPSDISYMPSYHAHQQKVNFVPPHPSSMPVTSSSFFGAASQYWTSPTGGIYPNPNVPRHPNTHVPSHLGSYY
Method in brief: (§1)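 Pools were built from human transcription factors expressed in yeast as GST fusions, captured on glutathione beads and DNA-barcoded, along with a tag-only sample. Incubation with 200 nmole of a 16-mer random double-stranded DNA library lasted 30 min at room temperature in Tris/NaCl/DTT/glycerol buffer, and was followed by washing, 0.1% formaldehyde crosslinking, proximity ligation, PCR amplification and Illumina NextSeq500 sequencing. Binding signal is the quotient of each hexamer's read frequency for a factor and its frequency for the tag-only sample.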

[2] = target: T2, ELK1 (Homo sapiens, UniProt P19419 1-428); settings: protein: recombinant; tags: N-terminal GST; dsDNA, one strand shown
T2 sequence: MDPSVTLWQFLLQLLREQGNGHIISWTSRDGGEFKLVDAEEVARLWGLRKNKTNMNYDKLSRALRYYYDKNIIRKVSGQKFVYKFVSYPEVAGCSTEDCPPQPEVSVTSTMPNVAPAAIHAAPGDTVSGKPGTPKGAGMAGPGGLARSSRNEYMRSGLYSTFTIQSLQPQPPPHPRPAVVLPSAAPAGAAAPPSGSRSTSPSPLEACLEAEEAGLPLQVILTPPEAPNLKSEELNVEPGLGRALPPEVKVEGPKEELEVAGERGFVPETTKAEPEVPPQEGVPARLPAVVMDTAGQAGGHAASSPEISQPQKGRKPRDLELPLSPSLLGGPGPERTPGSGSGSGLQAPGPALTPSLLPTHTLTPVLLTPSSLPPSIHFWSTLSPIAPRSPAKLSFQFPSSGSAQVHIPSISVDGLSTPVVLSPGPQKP
Method in brief: as §1

[3] = target: T3, GABPA (Homo sapiens, UniProt Q06546 1-454); settings: protein: recombinant; tags: N-terminal GST; dsDNA, one strand shown
T3 sequence: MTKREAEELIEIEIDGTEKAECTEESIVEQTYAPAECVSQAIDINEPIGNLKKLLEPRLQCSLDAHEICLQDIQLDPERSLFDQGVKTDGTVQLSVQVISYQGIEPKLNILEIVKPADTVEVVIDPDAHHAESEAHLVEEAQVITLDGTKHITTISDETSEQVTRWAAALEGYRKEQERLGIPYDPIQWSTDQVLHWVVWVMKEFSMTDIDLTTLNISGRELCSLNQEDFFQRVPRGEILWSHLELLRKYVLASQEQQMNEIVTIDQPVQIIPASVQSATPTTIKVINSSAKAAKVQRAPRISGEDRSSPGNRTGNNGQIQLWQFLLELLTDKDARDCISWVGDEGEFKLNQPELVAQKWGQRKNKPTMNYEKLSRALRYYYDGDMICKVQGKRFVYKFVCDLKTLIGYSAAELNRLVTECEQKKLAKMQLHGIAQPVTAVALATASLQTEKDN
Method in brief: as §1

[4] = target: T4, ERG (Homo sapiens, UniProt P11308 1-479); settings: protein: recombinant; tags: N-terminal GST; dsDNA, one strand shown
T4 sequence: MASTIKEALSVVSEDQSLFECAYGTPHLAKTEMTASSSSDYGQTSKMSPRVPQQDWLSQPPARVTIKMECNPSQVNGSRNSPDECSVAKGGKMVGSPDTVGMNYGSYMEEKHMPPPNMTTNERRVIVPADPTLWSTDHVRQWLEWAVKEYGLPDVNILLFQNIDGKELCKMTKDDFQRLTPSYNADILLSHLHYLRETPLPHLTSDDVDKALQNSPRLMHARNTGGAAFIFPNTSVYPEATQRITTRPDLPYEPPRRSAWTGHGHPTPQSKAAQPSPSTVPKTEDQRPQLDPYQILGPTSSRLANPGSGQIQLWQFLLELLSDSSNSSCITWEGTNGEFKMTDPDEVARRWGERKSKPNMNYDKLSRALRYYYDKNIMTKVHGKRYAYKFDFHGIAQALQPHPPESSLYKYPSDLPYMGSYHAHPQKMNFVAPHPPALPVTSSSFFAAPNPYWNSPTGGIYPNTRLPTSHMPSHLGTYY
Method in brief: as §1

[5] = target: ELF1 (Homo sapiens, UniProt P32519 1-619); settings: protein: recombinant; tags: N-terminal GST; dsDNA, one strand shown
Sequence of ELF1 (P32519 whole entry): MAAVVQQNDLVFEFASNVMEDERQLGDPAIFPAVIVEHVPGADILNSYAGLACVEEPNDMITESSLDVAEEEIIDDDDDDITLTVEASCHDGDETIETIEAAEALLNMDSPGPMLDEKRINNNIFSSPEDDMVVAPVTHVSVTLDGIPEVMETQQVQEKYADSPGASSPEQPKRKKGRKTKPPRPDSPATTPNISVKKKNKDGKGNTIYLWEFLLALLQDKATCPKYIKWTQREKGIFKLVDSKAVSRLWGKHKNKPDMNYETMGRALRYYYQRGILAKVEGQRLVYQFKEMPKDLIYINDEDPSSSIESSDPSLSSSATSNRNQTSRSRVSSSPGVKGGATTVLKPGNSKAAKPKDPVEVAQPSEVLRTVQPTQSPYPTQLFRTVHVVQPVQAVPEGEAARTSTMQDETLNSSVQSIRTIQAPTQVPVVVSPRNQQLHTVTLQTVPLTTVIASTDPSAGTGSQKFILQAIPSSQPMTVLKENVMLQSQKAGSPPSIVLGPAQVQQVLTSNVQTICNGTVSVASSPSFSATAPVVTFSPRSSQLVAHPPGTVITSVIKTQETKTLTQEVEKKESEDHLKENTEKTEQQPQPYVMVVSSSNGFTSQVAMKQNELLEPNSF
Method in brief: as §1

[6] = target: T5, EHF (Homo sapiens, UniProt Q9NZC4 1-300); settings: protein: recombinant; tags: N-terminal GST; dsDNA, one strand shown
T5 sequence: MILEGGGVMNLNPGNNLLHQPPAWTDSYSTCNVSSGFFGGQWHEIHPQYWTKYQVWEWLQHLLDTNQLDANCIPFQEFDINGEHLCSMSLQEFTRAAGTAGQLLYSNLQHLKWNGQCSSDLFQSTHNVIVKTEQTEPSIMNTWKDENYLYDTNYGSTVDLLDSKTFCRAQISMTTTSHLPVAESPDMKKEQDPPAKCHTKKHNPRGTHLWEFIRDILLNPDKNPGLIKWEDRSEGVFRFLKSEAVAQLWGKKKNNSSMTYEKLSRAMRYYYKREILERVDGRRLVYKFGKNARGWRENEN
Method in brief: as §1

[7] = target: SPI1 (Homo sapiens, UniProt P17947 1-270); settings: protein: recombinant; tags: N-terminal GST; dsDNA, one strand shown
Method in brief: as §1

[8] = target: SPIB (Homo sapiens, UniProt Q01892 1-262); settings: protein: recombinant; tags: N-terminal GST; dsDNA, one strand shown
Sequence of SPIB (Q01892 whole entry): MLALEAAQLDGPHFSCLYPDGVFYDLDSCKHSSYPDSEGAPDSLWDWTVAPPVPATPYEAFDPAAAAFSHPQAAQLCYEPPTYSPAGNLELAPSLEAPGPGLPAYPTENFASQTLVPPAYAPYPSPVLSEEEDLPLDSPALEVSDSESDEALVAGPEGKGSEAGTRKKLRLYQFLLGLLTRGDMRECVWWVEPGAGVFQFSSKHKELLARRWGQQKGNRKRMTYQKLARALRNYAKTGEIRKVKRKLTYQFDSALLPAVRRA
Method in brief: as §1

[9] = target: T6, ELK3 (Homo sapiens, UniProt P41970 1-407); settings: protein: recombinant; tags: N-terminal GST; dsDNA, one strand shown
T6 sequence: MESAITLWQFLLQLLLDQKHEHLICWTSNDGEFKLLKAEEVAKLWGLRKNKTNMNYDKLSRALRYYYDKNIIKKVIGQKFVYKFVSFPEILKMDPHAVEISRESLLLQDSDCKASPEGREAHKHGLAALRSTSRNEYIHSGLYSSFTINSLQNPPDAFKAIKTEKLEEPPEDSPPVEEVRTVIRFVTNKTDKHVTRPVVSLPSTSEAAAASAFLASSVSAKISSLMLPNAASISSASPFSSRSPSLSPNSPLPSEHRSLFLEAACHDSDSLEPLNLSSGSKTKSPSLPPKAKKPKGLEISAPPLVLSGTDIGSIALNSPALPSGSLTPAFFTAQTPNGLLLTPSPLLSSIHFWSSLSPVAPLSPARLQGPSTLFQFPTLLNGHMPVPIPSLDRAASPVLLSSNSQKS
Method in brief: as §1

[10] = target: T7, FEV (Homo sapiens, UniProt Q99581 1-238); settings: protein: recombinant; tags: N-terminal GST; dsDNA, one strand shown
T7 sequence: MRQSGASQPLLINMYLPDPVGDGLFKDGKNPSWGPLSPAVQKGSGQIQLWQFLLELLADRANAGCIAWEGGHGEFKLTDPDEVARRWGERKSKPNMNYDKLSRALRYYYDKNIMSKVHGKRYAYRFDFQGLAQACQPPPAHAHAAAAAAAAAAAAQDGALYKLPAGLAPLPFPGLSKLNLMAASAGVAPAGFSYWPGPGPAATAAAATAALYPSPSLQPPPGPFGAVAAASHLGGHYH
Method in brief: as §1

[11] = target: ETV5 (Homo sapiens, UniProt P41161 1-510); settings: protein: recombinant; tags: N-terminal GST; dsDNA, one strand shown
Sequence of ETV5 (P41161 whole entry): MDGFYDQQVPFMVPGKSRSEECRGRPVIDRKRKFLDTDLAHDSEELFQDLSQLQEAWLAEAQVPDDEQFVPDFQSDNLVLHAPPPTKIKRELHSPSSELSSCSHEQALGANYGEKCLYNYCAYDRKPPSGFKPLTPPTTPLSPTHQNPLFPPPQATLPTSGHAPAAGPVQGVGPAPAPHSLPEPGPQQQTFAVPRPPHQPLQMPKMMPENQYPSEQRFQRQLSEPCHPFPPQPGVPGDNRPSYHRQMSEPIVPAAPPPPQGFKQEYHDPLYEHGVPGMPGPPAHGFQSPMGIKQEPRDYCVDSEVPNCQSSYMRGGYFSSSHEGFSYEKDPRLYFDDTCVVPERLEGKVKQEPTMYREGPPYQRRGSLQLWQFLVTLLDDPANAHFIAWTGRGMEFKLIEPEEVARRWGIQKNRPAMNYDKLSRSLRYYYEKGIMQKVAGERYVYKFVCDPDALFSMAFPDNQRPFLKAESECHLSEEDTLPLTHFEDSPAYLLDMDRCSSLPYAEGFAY
Method in brief: as §1

[12] = target: HSF1 (Homo sapiens, UniProt Q00613 1-529); settings: protein: recombinant; tags: N-terminal GST; chain copies: 3; dsDNA, one strand shown
Sequence of HSF1 (Q00613 whole entry): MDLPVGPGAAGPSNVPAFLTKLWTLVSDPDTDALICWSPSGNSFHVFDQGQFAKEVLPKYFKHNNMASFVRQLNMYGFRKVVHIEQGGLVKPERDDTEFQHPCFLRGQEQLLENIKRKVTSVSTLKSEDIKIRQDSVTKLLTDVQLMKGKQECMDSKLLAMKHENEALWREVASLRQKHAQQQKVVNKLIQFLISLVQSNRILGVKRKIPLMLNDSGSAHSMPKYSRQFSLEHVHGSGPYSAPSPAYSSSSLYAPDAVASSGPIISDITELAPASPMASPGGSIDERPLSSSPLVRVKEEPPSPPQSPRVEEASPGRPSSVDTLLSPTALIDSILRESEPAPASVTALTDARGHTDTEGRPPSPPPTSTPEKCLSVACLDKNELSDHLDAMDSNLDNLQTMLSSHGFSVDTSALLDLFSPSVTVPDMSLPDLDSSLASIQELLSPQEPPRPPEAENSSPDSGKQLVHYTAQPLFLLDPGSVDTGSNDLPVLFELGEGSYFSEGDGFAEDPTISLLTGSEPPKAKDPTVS
Method in brief: as §1

[13] = target: T8, SPIC (Homo sapiens, UniProt Q8N5J4 1-248); settings: protein: recombinant; tags: N-terminal GST; dsDNA, one strand shown
T8 sequence: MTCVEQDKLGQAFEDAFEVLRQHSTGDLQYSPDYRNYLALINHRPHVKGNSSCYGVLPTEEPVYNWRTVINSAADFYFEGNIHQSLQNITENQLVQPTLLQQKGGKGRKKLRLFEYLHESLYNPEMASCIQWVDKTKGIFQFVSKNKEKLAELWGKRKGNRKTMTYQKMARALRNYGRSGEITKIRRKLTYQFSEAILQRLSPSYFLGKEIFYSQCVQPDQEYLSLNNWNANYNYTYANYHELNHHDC
Method in brief: as §1

[14] = target: ELF4 (Homo sapiens, UniProt Q99607 1-663); settings: protein: recombinant; tags: N-terminal GST; dsDNA, one strand shown
Sequence of ELF4 (Q99607 whole entry): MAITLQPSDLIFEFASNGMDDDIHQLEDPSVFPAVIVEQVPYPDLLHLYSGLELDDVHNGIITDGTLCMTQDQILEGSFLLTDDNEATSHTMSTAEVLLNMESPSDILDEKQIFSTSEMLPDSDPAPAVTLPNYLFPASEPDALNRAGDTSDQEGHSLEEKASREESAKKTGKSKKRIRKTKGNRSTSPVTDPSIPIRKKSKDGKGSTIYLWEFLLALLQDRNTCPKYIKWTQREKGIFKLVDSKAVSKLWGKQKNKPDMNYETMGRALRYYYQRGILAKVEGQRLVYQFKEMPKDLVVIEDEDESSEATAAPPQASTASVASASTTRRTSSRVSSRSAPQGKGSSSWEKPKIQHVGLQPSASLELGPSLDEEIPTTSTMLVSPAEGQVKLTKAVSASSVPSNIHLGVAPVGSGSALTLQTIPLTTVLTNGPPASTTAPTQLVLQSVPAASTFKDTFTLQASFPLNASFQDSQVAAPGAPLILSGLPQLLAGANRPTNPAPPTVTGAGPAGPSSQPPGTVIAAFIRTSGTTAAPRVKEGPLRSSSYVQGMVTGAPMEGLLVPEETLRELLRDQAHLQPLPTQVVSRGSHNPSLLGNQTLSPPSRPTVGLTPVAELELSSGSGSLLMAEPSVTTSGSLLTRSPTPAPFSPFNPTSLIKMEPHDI
Method in brief: as §1

[15] = target: T9, ELK4 (Homo sapiens, UniProt P28324-2 1-405); settings: protein: recombinant; tags: N-terminal GST; dsDNA, one strand shown
T9 sequence: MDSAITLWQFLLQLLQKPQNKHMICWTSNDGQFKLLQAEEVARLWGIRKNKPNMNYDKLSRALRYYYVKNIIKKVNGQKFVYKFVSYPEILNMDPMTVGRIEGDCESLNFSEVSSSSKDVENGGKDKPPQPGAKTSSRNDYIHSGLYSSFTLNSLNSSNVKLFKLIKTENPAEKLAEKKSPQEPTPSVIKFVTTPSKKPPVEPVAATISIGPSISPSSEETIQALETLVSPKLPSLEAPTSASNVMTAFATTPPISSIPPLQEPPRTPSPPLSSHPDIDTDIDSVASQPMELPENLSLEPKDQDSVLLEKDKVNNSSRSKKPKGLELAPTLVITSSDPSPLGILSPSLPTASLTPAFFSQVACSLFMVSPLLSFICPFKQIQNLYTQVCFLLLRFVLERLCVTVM
Method in brief: as §1

[16] = target: T10, ETV2 (Homo sapiens, UniProt O00321 1-342); settings: protein: recombinant; tags: N-terminal GST; dsDNA, one strand shown
T10 sequence: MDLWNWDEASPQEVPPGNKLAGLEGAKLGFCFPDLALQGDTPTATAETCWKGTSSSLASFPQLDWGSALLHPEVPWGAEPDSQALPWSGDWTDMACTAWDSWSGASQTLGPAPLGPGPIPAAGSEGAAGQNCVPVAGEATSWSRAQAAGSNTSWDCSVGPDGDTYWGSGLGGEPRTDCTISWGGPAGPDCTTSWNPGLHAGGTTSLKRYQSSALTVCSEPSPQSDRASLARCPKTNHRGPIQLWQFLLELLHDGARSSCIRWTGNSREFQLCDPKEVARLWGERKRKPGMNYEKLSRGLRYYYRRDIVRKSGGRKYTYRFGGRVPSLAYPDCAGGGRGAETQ
Method in brief: as §1

[17] = target: T11, ELF3 (Homo sapiens, UniProt P78545 1-371); settings: protein: recombinant; tags: N-terminal GST; dsDNA, one strand shown
T11 sequence: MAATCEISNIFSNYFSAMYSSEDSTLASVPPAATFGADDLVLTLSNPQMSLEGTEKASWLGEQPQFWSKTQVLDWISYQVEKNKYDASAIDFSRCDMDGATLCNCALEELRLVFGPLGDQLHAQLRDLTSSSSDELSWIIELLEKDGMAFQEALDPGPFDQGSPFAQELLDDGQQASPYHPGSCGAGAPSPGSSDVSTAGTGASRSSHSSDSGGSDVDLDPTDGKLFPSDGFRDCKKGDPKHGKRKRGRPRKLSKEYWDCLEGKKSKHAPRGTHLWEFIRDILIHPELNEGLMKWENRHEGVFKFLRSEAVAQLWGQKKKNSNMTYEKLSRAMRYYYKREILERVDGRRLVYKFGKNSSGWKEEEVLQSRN
Method in brief: as §1

[18] = target: CRX (Homo sapiens, UniProt O43186 1-299); settings: protein: recombinant; tags: N-terminal GST; dsDNA, one strand shown
Sequence of CRX (O43186 whole entry): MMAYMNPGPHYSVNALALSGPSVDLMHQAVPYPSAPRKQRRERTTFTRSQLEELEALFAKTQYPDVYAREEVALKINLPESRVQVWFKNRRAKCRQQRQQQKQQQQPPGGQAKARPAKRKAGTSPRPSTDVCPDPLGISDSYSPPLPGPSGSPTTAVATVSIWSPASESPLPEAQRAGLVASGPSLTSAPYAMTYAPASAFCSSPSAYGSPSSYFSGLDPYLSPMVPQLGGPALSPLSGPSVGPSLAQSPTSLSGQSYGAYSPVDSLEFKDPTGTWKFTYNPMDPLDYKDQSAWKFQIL
Method in brief: as §1

[19] = target: ETV1 (Homo sapiens, UniProt P50549 1-477); settings: protein: recombinant; tags: N-terminal GST; dsDNA, one strand shown
Sequence of ETV1 (P50549 whole entry): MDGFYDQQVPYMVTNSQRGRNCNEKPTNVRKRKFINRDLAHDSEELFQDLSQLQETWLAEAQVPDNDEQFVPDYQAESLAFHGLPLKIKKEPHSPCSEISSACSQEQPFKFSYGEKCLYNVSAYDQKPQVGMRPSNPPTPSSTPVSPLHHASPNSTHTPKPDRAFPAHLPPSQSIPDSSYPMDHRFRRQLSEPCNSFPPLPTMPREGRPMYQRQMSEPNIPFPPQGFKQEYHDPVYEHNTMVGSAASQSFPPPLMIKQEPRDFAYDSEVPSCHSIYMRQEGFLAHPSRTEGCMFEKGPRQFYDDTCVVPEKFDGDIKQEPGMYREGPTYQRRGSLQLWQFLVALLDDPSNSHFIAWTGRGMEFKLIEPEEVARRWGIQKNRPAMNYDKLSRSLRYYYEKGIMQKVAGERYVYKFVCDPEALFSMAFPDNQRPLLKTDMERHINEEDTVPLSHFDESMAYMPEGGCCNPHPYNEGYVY
Method in brief: as §1

ATCCAA
binding signal [1]: 1.15 fold enrichment (6-mer frequency, TF over GST control)
binding signal [2]: 1.19 fold enrichment (6-mer frequency, TF over GST control)
binding signal [3]: 1.18 fold enrichment (6-mer frequency, TF over GST control)
binding signal [4]: 1.09 fold enrichment (6-mer frequency, TF over GST control)
binding signal [5]: 1.2 fold enrichment (6-mer frequency, TF over GST control)
binding signal [6]: 1.1 fold enrichment (6-mer frequency, TF over GST control)
binding signal [7]: 1.11 fold enrichment (6-mer frequency, TF over GST control)
binding signal [8]: 1.22 fold enrichment (6-mer frequency, TF over GST control)
binding signal [9]: 1.14 fold enrichment (6-mer frequency, TF over GST control)
binding signal [10]: 1.19 fold enrichment (6-mer frequency, TF over GST control)
binding signal [11]: 1.13 fold enrichment (6-mer frequency, TF over GST control)
binding signal [12]: 1.29 fold enrichment (6-mer frequency, TF over GST control)
binding signal [13]: 1.12 fold enrichment (6-mer frequency, TF over GST control)
binding signal [14]: 1.23 fold enrichment (6-mer frequency, TF over GST control)
binding signal [15]: 1.16 fold enrichment (6-mer frequency, TF over GST control)
binding signal [16]: 1.09 fold enrichment (6-mer frequency, TF over GST control)
binding signal [17]: 1.28 fold enrichment (6-mer frequency, TF over GST control)
binding signal [18]: 1.63 fold enrichment (6-mer frequency, TF over GST control)
binding signal [19]: 1.18 fold enrichment (6-mer frequency, TF over GST control)
